# Where “and” joins values, the source holds several entries; their conditions need not be identical. Equal entries are not always repeated. The campaign covered roughly 5,500 compounds. About 2,000 (36%) were called active. Roughly 18% stayed inconclusive and do not appear here. Some of the results follow. A number with no mark means an inactive call. Cut-off read from the data, not from the text of the source: active = normalized growth mostly below about 0.91 (no sharp cut-off); inconclusive = no clear call, values can overlap the other calls; inactive = mostly above about 0.92.
# Assay: chemical genetic growth profiling, strain panel (AID 1159580);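 note: tested at 20 µM; growth read once vehicle control cultures reached saturation at 30 °C; 1 = growth at the plate median or of vehicle wells; lower values mean less growth of the strain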
# Settings: S. cerevisiae deletion strains, growth OD
smiles,measurement,setting,value
COc1cc2c(cc1OC)[C@@H]1C(=O)c3ccc4c(c3O[C@@H]1CO2)C=CC(C)(C)O4,normalized growth,"locus YAL013W, strain DEP1, active compounds read low",0.993
same,normalized growth,"locus YAL021C, strain ccr4, active compounds read low",1.05
same,normalized growth,"locus YAL026C, strain drs2, active compounds read low",1.02
same,normalized growth,"locus YAL030W, strain snc1, active compounds read low",1.02
same,normalized growth,"locus YBL061C, strain skt5, active compounds read low",1.01
same,normalized growth,"locus YBR009C, strain hhf1, active compounds read low",0.938
same,normalized growth,"locus YBR021W, strain FUR4, active compounds read low",0.972
same,normalized growth,"locus YBR023C, strain chs3, active compounds read low",1.01
same,normalized growth,"locus YBR171W, strain sec66, active compounds read low",0.993
same,normalized growth,"locus YBR229C, strain ROT2, active compounds read low",0.99
same,normalized growth,"locus YBR231C, strain swc5, active compounds read low",0.99
same,normalized growth,"locus YBR279W, strain paf1, active compounds read low",1.01
same,normalized growth,"locus YCL011C, strain gbp2, active compounds read low",0.98
same,normalized growth,"locus YCL016C, strain dcc1, active compounds read low",1
same,normalized growth,"locus YCL029C, strain bik1, active compounds read low",0.971
same,normalized growth,"locus YCL069W, strain vba3, active compounds read low",1
same,normalized growth,"locus YCR088W, strain abp1, active compounds read low",1.01
same,normalized growth,"locus YDL005C, strain med2, active compounds read low",1.03
same,normalized growth,"locus YDL035C, strain GPR1, active compounds read low",0.976
same,normalized growth,"locus YDL040C, strain nat1, active compounds read low",1
same,normalized growth,"locus YDL074C, strain BRE1, active compounds read low",0.994
same,normalized growth,"locus YDL101C, strain DUN1, active compounds read low",0.976
same,normalized growth,"locus YDL134C, strain PPH21, active compounds read low",0.99
same,normalized growth,"locus YDL185W, strain tfp1, active compounds read low",0.97
same,normalized growth,"locus YDL192W, strain arf1, active compounds read low",0.964
same,normalized growth,"locus YDR001C, strain nth1, active compounds read low",1.01
same,normalized growth,"locus YDR069C, strain doa4, active compounds read low",1
same,normalized growth,"locus YDR101C, strain arx1, active compounds read low",0.988
same,normalized growth,"locus YDR137W, strain rgp1, active compounds read low",0.88
same,normalized growth,"locus YDR150W, strain NUM1, active compounds read low",0.987
same,normalized growth,"locus YDR159W, strain sac3, active compounds read low",0.898
same,normalized growth,"locus YDR162C, strain NBP2, active compounds read low",1.01
same,normalized growth,"locus YDR195W, strain ref2",1.1
same,normalized growth,"locus YDR297W, strain sur2, active compounds read low",0.993
same,normalized growth,"locus YDR318W, strain mcm21, active compounds read low",0.966
same,normalized growth,"locus YDR334W, strain swr1, active compounds read low",1.02
same,normalized growth,"locus YDR335W, strain msn5, active compounds read low",1.02
same,normalized growth,"locus YDR388W, active compounds read low",0.974
same,normalized growth,"locus YDR392W, strain spt3, active compounds read low",0.607 (active)
same,normalized growth,"locus YDR502C, strain sam2, active compounds read low",0.981
same,normalized growth,"locus YEL003W, strain gim4, active compounds read low",1.01
same,normalized growth,"locus YEL037C, strain rad23, active compounds read low",1.03
same,normalized growth,"locus YEL061C, strain CIN8 (second series), active compounds read low",1.02
same,normalized growth,"locus YEL061C, strain CIN8, active compounds read low",0.995
same,normalized growth,"locus YER015W, strain faa2, active compounds read low",1.01
same,normalized growth,"locus YER016W, strain bim1, active compounds read low",1.01
same,normalized growth,"locus YER110C, active compounds read low",0.962
same,normalized growth,"locus YER111C, strain swi4, active compounds read low",1.04
same,normalized growth,"locus YER155C, strain BEM2 (second series), active compounds read low",0.991
same,normalized growth,"locus YER155C, strain BEM2, active compounds read low",0.988
same,normalized growth,"locus YER167W, strain BCK2, active compounds read low",0.955
same,normalized growth,"locus YFR010W, strain ubp6, active compounds read low",1.01
same,normalized growth,"locus YGL078C, strain dbp3, active compounds read low",0.973
same,normalized growth,"locus YGL086W, strain mad1, active compounds read low",0.958
same,normalized growth,"locus YGL167C, strain pmr1, active compounds read low",1
same,normalized growth,"locus YGL173C, strain kem1, active compounds read low",0.978
same,normalized growth,"locus YGL227W, strain vid30, active compounds read low",1
same,normalized growth,"locus YGL240W, strain doc1, active compounds read low",0.98
same,normalized growth,"locus YGL248W, strain PDE1, active compounds read low",0.986
same,normalized growth,"locus YGL253W, strain hxk2, active compounds read low",0.996
same,normalized growth,"locus YGR078C, strain PAC10, active compounds read low",1.01
same,normalized growth,"locus YGR135W, strain pre9, active compounds read low",0.987
same,normalized growth,"locus YGR229C, strain SMI1, active compounds read low",0.983
same,normalized growth,"locus YGR252W, strain gcn5, active compounds read low",0.891
same,normalized growth,"locus YHR013C, strain ard1, active compounds read low",0.993
same,normalized growth,"locus YHR027C, strain rpn1, active compounds read low",1
same,normalized growth,"locus YHR030C, strain SLT2, active compounds read low",0.986 and 0.96
same,normalized growth,"locus YHR079C, strain IRE1 (second series), active compounds read low",0.987
same,normalized growth,"locus YHR079C, strain IRE1, active compounds read low",0.954
same,normalized growth,"locus YHR094C, strain hxt1, active compounds read low",0.978
same,normalized growth,"locus YHR129C, strain ARP1, active compounds read low",0.989
same,normalized growth,"locus YHR142W, strain chs7, active compounds read low",0.996
same,normalized growth,"locus YHR200W, strain rpn10, active compounds read low",0.965
same,normalized growth,"locus YIL066C, strain RNR3, active compounds read low",0.964
same,normalized growth,"locus YIL073C, strain SPO22, active compounds read low",0.937
same,normalized growth,"locus YIL125W, strain kgd1, active compounds read low",0.979
same,normalized growth,"locus YIR030C, strain dcg1, active compounds read low",0.979
same,normalized growth,"locus YJL092W, strain hpr5, active compounds read low",1
same,normalized growth,"locus YJL095W, strain BCK1 (second series), active compounds read low",0.988
same,normalized growth,"locus YJL095W, strain BCK1, active compounds read low",0.998 and 0.956
same,normalized growth,"locus YJL115W, strain asf1, active compounds read low",1.01
same,normalized growth,"locus YJL129C, strain trk1, active compounds read low",0.985
same,normalized growth,"locus YJL134W, strain LCB3, active compounds read low",0.975
same,normalized growth,"locus YJL154C, strain vps35, active compounds read low",1.01
same,normalized growth,"locus YJL164C, strain tpk1, active compounds read low",1
same,normalized growth,"locus YJL166W, strain qcr8, active compounds read low",0.959
same,normalized growth,"locus YJL168C, strain set2, active compounds read low",0.972
same,normalized growth,"locus YJL187C, strain SWE1 (second series), active compounds read low",0.993
same,normalized growth,"locus YJR043C, strain POL32, active compounds read low",0.987
same,normalized growth,"locus YJR066W, strain TOR1, active compounds read low",0.915
same,normalized growth,"locus YJR075W, strain HOC1, active compounds read low",0.973

# Reference: PubChem BioAssay AID1159580 (chemical genetic matrix, 2015)
